From PubChem BioAssay
HT1080 IDH1KD tx = HT-1080 IDH1 knockdown cell toxicity (counter line); Potency, µM (titrated, usually from 46.1 µM), hits mostly cytotoxic; 2% of 360,000 active; HT-1080 IDH1 knockdown viability, ATP luminescence, 48 h; AID 686971
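In this qHTS, HT-1080 cells depleted of IDH1 are exposed for 48 h at 37 °C to compound titrations. Toxicity is scored from CellTiter-Glo luminescence, with DMSO as full viability and medium alone as none.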
DT40 TDP1 CPT = growth inhibition of DT40 Tdp1-/-;hTDP1 cells with camptothecin (screen for TDP1 inhibitors). 12% of 420,000 active. Potency, µM (highest dose often 46.2 µM), actives largely listed as inhibitors. chicken DT40 Tdp1-/-;hTDP1 cells + 20 nM CPT, ATP luminescence, 48 h; also: nearly all actives have a fitted effect of over 55% in size
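Cell growth measured by CellTiter-Glo luminescence after a minimum 48 h, 37 C compound exposure with 20 nM CPT in Tdp1-knockout DT40 cells stably expressing hTDP1, seeded 400/well; qHTS titration format.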
DT40 TDP1 no CPT = qHTS for Inhibitors of human tyrosyl-DNA phosphodiesterase 1 (TDP1): qHTS in cells in absence of CPT. DT40 Tdp1-/- hTDP1 cells, no CPT, ATP luminescence, 48 h. Potency, µM (doses to about 46.2 µM), usual class: inhibitors. 15% of 420,000 active; also: nearly all actives have a fitted effect of over 55% in size
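A cellular qHTS used chicken DT40 cells lacking endogenous Tdp1 but carrying stably transfected human TDP1. Compounds were applied without camptothecin, and cell growth kinetics were judged by ATP-dependent luminescence after ≥48 hr.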
IL-1B inflam inh = inhibitors of inflammasome signaling (IL-1 beta secretion) | THP-1 LPS/ATP IL-1B secretion, AlphaLISA, 16 h; active compounds read low | activity change, % at 57.5 µM | 4.7% of 360,000 active | AID 743279; in the data active = activity change below about -50%; inconclusive = mostly about -30% to -49%
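Secreted IL-1B measured by AlphaLISA bead assay after 16 h compound exposure of THP-1 cells; compounds (final up to 57.5 uM) added 1 h before LPS (250 ng/mL) and ATP (1.25 mM) stimulation; lower signal means less secretion.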
12-LOX inh = inhibitors of human 12S-lipoxygenase ALOX12. 1.1% of 580,000 active. P18054. Potency, µM (doses to about 108 µM), usual class: inhibitors. purified 12hLO, xylenol orange hydroperoxide absorbance. AID 1671190
Target sequence (P18054 whole entry, looked up): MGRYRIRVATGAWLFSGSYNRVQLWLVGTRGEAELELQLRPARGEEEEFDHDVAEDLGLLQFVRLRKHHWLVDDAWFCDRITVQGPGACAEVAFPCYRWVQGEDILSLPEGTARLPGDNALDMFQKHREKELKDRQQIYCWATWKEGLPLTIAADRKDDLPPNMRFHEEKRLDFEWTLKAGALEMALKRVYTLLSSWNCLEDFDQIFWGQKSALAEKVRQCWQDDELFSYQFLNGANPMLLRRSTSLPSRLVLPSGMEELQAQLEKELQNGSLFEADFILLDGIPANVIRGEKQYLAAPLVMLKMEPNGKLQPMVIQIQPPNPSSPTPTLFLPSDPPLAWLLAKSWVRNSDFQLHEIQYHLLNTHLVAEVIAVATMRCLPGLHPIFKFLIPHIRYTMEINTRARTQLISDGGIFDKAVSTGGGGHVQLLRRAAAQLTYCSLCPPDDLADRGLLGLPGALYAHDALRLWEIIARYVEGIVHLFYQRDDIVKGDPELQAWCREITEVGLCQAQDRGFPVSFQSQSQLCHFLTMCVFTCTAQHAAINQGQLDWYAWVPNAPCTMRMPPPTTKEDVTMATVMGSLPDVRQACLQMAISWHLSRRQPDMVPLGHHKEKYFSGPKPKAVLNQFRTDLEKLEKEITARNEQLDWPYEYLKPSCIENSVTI
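Purified human 12hLO at 150 nM in 25 mM Hepes, 0.01% Triton X-100, pH 7.0, preincubated 15 min at room temperature with compound. Reaction started with 40 uM arachidonic acid, 30 min at room temperature. Hydroperoxide measured by Fe-xylenol orange, 573/405 nm absorbance ratio.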
HT1080NT lethal = kills 2HG-producing HT-1080-NT fibrosarcoma cells; HT-1080-NT fibrosarcoma viability, CellTiter-Glo ATP luminescence, 48 h; Potency, µM (titrated, usually from 46.1 µM), usual class: cytotoxic; 1.6% of 360,000 active; AID 686970;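 also: NT is the 2HG producing partner of a matched IDH1 knockdown line; nearly all actives have a fitted effect of over 55% in size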
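Luminescent CellTiter-Glo readout after 48 hours of compound exposure at 37 degrees C defined viability of HT-1080-NT cells. Activity was normalized to DMSO wells and cell-free media wells; concentration-response curves were fitted and assigned curve classes.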
A number is an active result; i = inactive; ? = inconclusive; nt = no result shown; [ ] = remark or other dose. The full list was thinned out, with hits kept by preference. Unless noted, calls follow the shape of the dose curve; as a rule, active = well fitted curve in the direction sought with a large enough effect; inconclusive = small, poorly fitted or top-dose-only effect, or another doubt; inactive = no such curve, though single readings can be large; an effect the other way counts as inactive or inconclusive.

SMILES	HT1080 IDH1KD tx	DT40 TDP1 CPT	DT40 TDP1 no CPT	IL-1B inflam inh	12-LOX inh	HT1080NT lethal
CCc1cccc(NC(=O)Cn2nc3c(cc2=O)CCCC3)c1	nt	nt	nt	nt	i	nt
CCc1ccc(-n2c(=O)c3c4c(sc3n(CC(=O)c3ccc(Br)cc3)c2=O)CCC4)cc1	nt	5.8µM	3.7µM	nt	i	nt
N#Cc1ccc(/C=C/C(=O)c2cccnc2)cc1	?	10.3µM	14.6µM	?	i	?
Cc1ccc(-c2nc(CS(=O)(=O)CC(=O)NCCCN3CCOCC3)c(C)o2)cc1	i	i	i	i	i	i
Cc1ccc(NC(=O)c2ccc(S(=O)(=O)N3CC(C)CC(C)C3)cc2)cc1S(=O)(=O)N1CCOCC1 (centres undefined)	i	16.4µM	7.31µM	i	i	i
CCOc1ccc(S(=O)(=O)N/N=C2/CC(c3ccccc3)Oc3ccccc32)cc1 (centres undefined)	i	?	16µM	i	?	i
CCOC(=O)c1c(NC(=O)c2noc3c2CC(C)CC3)sc(C)c1C (centres undefined)	nt	nt	nt	nt	i	nt
Cc1ccc(OCCNS(=O)(=O)c2ccc(N3CCCC3=O)cc2)cc1	i	6.5µM	5.8µM	i	i	i
COc1cccc(Nc2nc(N)nc(CCl)n2)c1	10µM	13µM	?	nt	i	7.3µM
CN(C)S(=O)(=O)c1ccc(-c2nc(C#N)c(NCCCN3CCOCC3)o2)cc1	nt	nt	nt	nt	i	nt
COc1cccc(/C=C/C(=O)Oc2ccc(Br)cc2)c1	nt	nt	nt	nt	i	nt
CC(C)c1nc(-c2ccccc2)c(-c2ccccc2)[nH]1	i	?	21µM	i	i	i
CC(C)Sc1cc(N2CCOCC2)nc(-c2ccc(Cl)cc2)n1	i	?	?	i	i	i
O=C(Nc1cc(Cl)cc(Cl)c1)c1cc(S(=O)(=O)N2CCC3(CC2)OCCO3)ccc1F	nt	21µM	?	nt	i	nt
CC(C)CC1C(=O)N(Cc2cn(CC3CCCCC3)nn2)CCS(=O)(=O)N1Cc1ccc(-c2cccc(CO)c2)cc1 (centres undefined)	?	21µM	23µM	i	?	?
CCN(CC)c1ccc(S(=O)(=O)N2CCOCC2)cc1NC(=O)CNCc1ccccc1	i	?	21µM	i	i	i
CCN1CCN(S(=O)(=O)Cc2ccccc2)CC1	i	i	i	i	i	i
COc1ccc(-c2cc(=O)c3c(OC(C)=O)cc(OC(C)=O)cc3o2)cc1	nt	i	?	nt	nt	nt
c1ccc(C2[C@H]3CN(Cc4cccnc4)[C@H](c4ccccc4)C34CC2(c2ccccc2)C4)cc1 (some centres undefined)	?	?	14.6µM	i	i	?
COCc1cccc(-c2csc(C(C)(NC(C)=O)c3ccccc3)n2)c1 (centres undefined)	i	23.1µM	18.4µM	i	i	i
O=C(Cn1cnc2cc([N+](=O)[O-])ccc2c1=O)Nc1ccccc1-c1ccccc1	i	23µM	?	i	i	i
c1cc2ccc3ccc(CN4CCOCC4)c4ccc(c1)c2c34	i	?	?	-77	i	i
Cc1ccc(NC(=O)N2CCC(N3CCN(Cc4ccccc4)C(=O)C3=O)CC2)cc1Cl	nt	?	15µM	nt	i	nt
COCC(C)NC(=O)NC(=O)c1ccc(Cl)cc1 (centres undefined)	?	?	i	i	i	i
N=c1c2c(-c3ccccc3)c(-c3ccccc3)n(Cc3ccco3)c2ncn1Cc1ccco1	21µM	9.2µM	6.5µM	i	?	16µM
SMILES	HT1080 IDH1KD tx	DT40 TDP1 CPT	DT40 TDP1 no CPT	IL-1B inflam inh	12-LOX inh	HT1080NT lethal
C#CCN(C[C@@H]1[C@@H](OC(=O)NCc2ccc(OC)c(OC)c2)[C@@H](OC(=O)NCc2ccc(OC)c(OC)c2)CN(C(=O)OC(C)C)N1C(=O)OC(C)C)S(=O)(=O)c1ccc(C)cc1	i	11.6µM	9.2µM	?	i	i
CC(C)C(NC(=O)COc1ccccc1)C(=O)O (centres undefined)	i	i	i	i	i	i[9.24 µM]
CC(=O)Oc1cc(O)c2c(=O)c(OC(C)=O)c(-c3ccc(OC(C)=O)c(OC(C)=O)c3)oc2c1	i	?	20.6µM	i	nt	i
Cc1[nH]c2ccccc2c1/C=N/n1cnnc1	i	i	i	i	i	i
COc1ccc(C2=CC(c3c(C)nn(-c4ccccc4)c3Cl)n3nnnc3N2)cc1OC (centres undefined)	?	?	14.6µM	-67.2	i	?
COc1ccc(CCN2CCCC(CN(C)Cc3cc(OC)c(OC)c(OC)c3)C2)cc1 (centres undefined)	?	20.6µM	16.4µM	i	i	i
COc1cccc(-n2cc(CNCc3cn(C)nc3-c3ccccc3F)cn2)c1	?	?	25.9µM	i	i	i
COC(=O)c1c(Cl)c2n3ccccc3c(C)c(-c3ccccc3)c-2c1C(=O)OC	i	?	23µM	i	?	i
CC(C)CNC(=O)c1nc(-c2ccc3cc[nH]c3c2)no1	nt	nt	nt	nt	i	nt
COc1cccc(CC(=O)N2[C@@H]3CC[C@H]2CC(NC(=O)c2ccncc2)C3)c1 (some centres undefined)	nt	nt	nt	nt	i	nt
COc1cc(C)c(NC(=S)Nc2ccc(C)c(Cl)c2)cc1OC	i	i	i	i	?	i
COc1ccc(CCNC(=O)c2ccc3c(c2)c(C)c(C)n3Cc2ccc(F)cc2)c(OC)c1OC	nt	18.4µM	23.1µM	nt	i	nt
CCc1ccc(Cl)c(CC)c1NC(=O)C1CC2CCC(C1)C21SCCS1 (centres undefined)	nt	nt	nt	nt	i	nt
CN1CCN(C(=O)CSc2nc(-c3ccco3)cc(C(F)(F)F)n2)CC1	i	i	i	i	i	i
CN(c1ccccc1)S(=O)(=O)c1c(-c2cccc(F)c2)csc1C(=O)NCc1ccccc1	nt	nt	nt	nt	i	nt
Cc1cccc(OCCCC(=O)NNC(=O)c2ccncc2)c1	i	i	i	i	i	i
COc1cc(OC)c(N(C)C(=O)Nc2cn(CC(C)C)c(=O)c3ccccc23)cc1Cl	nt	20.6µM	23.1µM	nt	i	nt
O=c1c(=O)n(-c2ccc(F)c(F)c2)ccn1Cc1c(F)cccc1Cl	nt	nt	nt	nt	i	nt
CCCCCCCOc1ccc(OC(=O)c2ccncc2)cc1	i	9.2µM	10.3µM	i	i	i
COC(=O)CNc1nc(C2CC2)nc2c1nnn2Cc1ccccc1Cl	i	i	i	i	i	i
COc1ccc(/C=C/C(=O)c2ccc(C(=O)/C=C/c3ccc(OC)c(OC)c3)cc2)cc1OC	i	7.31µM	5.8µM	i	i	i
Cn1c(=O)c2c(nc(NCc3ccc(S(N)(=O)=O)cc3)n2Cc2ccccc2Cl)n(C)c1=O	nt	nt	nt	nt	i	nt
COc1ccccc1-n1nnc(C(=O)OCc2cc(C)ccc2C)c1C	nt	nt	nt	nt	i	nt
COC(=O)C1C(=O)CC(C)(O)C(C(=O)OC)C1c1ccc(F)cc1 (centres undefined)	nt	nt	nt	nt	i	nt
Cc1cc(OCc2cc(C(=O)N(C)C3CCOC3)no2)cc(C)c1Cl (centres undefined)	i	16µM	16µM	i	i	i
CC(=O)Nc1cccc(NC(=O)c2ccco2)c1	i	i	i	i	i	i
Cc1ccc(-n2ncc(C(=O)N3CCN(c4cc(Cl)ccc4C)CC3)c2C2CCN(C(=O)OC(C)(C)C)CC2)cc1	nt	?	i	nt	i	nt
CCn1cc(CNC(=O)c2ccc3nc(Cc4ccccc4F)oc3c2)cn1	i	12µM	12µM	?	i	i
